# DT40 TDP1 no CPT – qHTS for Inhibitors of human tyrosyl-DNA phosphodiesterase 1 (TDP1): qHTS in cells in absence of CPT; 420,000 tested, 15% active; DT40 Tdp1-/- hTDP1 cells, no CPT, ATP luminescence, 48 h; Potency, µM (top dose mostly 46.2 µM), without a hit: at the highest dose activity change, negative = growth inhibition, actives largely listed as inhibitors; note: nearly all actives have a fitted effect of over 55% in size
#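 Luminescent ATP content (CellTiter-Glo) served as the growth readout. Knockout chicken DT40 cells expressing human TDP1 were exposed to compounds without camptothecin for a minimum 48 hr at 37 °C.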
# DT40 TDP1 CPT – growth inhibition of DT40 Tdp1-/-;hTDP1 cells with camptothecin (screen for TDP1 inhibitors); chicken DT40 Tdp1-/-;hTDP1 cells + 20 nM CPT, ATP luminescence, 48 h; 420,000 tested, 12% active; Potency, µM (titrated, usually from 46.2 µM), for inactives: top-dose activity change, negative = growth inhibition, actives largely listed as inhibitors; note: nearly all actives have a fitted effect of over 55% in size
#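 Chicken DT40 Tdp1-/- cells complemented with human TDP1, 400 cells/well, exposed to compounds plus 20 nM camptothecin for at least 48 h at 37 C; viability read as ATP content by CellTiter-Glo luminescence.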
# KB-V1 MDR tox – KB-V1 MDR subline cytotoxicity; KB-V1 MDR cells viability, CellTiter-Glo, 72 h; Potency, µM (doses to about 46.1 µM), usual class: cytotoxic; 400,000 tested, 3.4% active; AID 1347076; note: nearly all actives have a fitted effect of over 60% in size
#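 KB-V1 MDR subline cells in DMEM (phenol-red free, 10% FBS) exposed to compounds in qHTS concentration series for 72 h at 37 degrees C. Viability read by CellTiter-Glo luminescence; concentration-effect curves fitted after normalization and correction.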
# HT1080-NT tox – kills 2HG-producing HT-1080-NT fibrosarcoma cells | 360,000 tested, 1.6% active | HT-1080-NT fibrosarcoma viability, CellTiter-Glo ATP luminescence, 48 h | Potency, µM (titrated, usually from 46.1 µM), inactives show top-dose activity, negative = less viability, actives largely listed as cytotoxic;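 note: NT is the 2HG producing partner of a matched IDH1 knockdown line; 0% = DMSO-treated cells and -100% = media-only wells without cells; nearly all actives have a fitted effect of over 55% in size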
#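 Toxicity toward the 2HG-producing NT line was scored as %Activity, normalised to DMSO and no-cell wells, from CellTiter-Glo luminescence after 48 hours' treatment.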
# HT1080 IDH1KD tx – HT-1080 IDH1 knockdown cell toxicity (counter line) | HT-1080 IDH1 knockdown viability, ATP luminescence, 48 h | Potency, µM (top dose mostly 46.1 µM), inactives show at the top dose activity, negative = toxicity, most hits filed as cytotoxic | AID 686971 | 360,000 tested, 2% active;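 note: 0% = DMSO wells and -100% = cell-free medium wells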
#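 IDH1KD HT-1080 cells, 750/well, RPMI + 5% FBS; compound pinned after 2 h settling; 48 h, 37 °C; CellTiter-Glo luminescence; % activity normalised to DMSO and no-cell wells; curves fitted, classed by r2 and efficacy.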
# KB-3-1 cytotox – kills parental KB-3-1 adenocarcinoma cells; KB-3-1 viability, CellTiter-Glo ATP luminescence, 72 h; Potency, µM (highest dose often 46.1 µM), most hits filed as cytotoxic; 400,000 tested, 1.4% active; note: nearly all actives have a fitted effect of over 60% in size
#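 Using CellTiter-Glo luminescence, growth of non-resistant KB-3-1 adenocarcinoma cells is assessed 72 h after pin-tool compound addition at 37 °C. Normalized responses across the concentration series yield fitted curves.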
# Active calls of the source: *; i = inactive; ? = inconclusive; . = not tested or not shown. A selection: hits, their analogues and other compounds. The true share with any hit is near 19%. Calls come from the whole dose curve; as a rule, active = well fitted curve in the direction sought with a large enough effect; inconclusive = small, poorly fitted or top-dose-only effect, or another doubt; inactive = no such curve, though single readings can be large; an effect the other way counts as inactive or inconclusive. Unless noted, % is set by controls: 0 for no effect and ±100 for the full control effect; potency is the fitted concentration of half-maximal effect.
SMILES,DT40 TDP1 no CPT,DT40 TDP1 CPT,KB-V1 MDR tox,HT1080-NT tox,HT1080 IDH1KD tx,KB-3-1 cytotox
Cn1cnc(S(=O)(=O)NC2CCN(Cc3ccccc3)CC2)c1,3.9%,1.3%,i,5.5%,16.4%,i
O=C1CC2(CCN(C(=O)c3cccc(F)c3)CC2)Oc2ccccc21,?,-27.6%,i,5.9%,9.1%,i
COc1ccc(S(=O)(=O)Nc2cccc3c2O[C@H](CN(C)C(=O)Nc2c(C)noc2C)[C@@H](C)CN([C@H](C)CO)C3=O)cc1,-3.3%,3.1%,?,17.4%,28.7%,i
CCc1nc(-c2cc(S(=O)(=O)N3CCN(c4ccccc4)CC3)ccc2OC)no1,5.4%,2.5%,i,.,.,i
O=C1CCCC2=C1C(c1ccc(OS(=O)(=O)c3ccc(Cl)cc3)cc1)C1=C(CCCC1=O)O2,?,?,4.61µM*,6.4%,12.3%,?
Cc1ccc(S(=O)(=O)N(C)C[C@@H]2OCc3cnnn3CCCC(=O)N([C@@H](C)CO)C[C@@H]2C)cc1,-19.9%,-0.5%,i,0.1%,-3.5%,i
COc1ccc(C(=O)NCCc2sc(-c3cccc(F)c3)nc2C)cc1,16.4µM*,23.1µM*,i,.,.,i
NC1=NCCCC1,2.66µM*,3.76µM*,.,.,.,.
Cc1ccc(NC(=O)c2nc(S(=O)(=O)Cc3ccccc3C)ncc2Cl)cc1C,1.64µM*,1.46µM*,18.4µM*,?,16.4µM*,?
CCOC(=O)c1cc(-c2ccccc2)n(CCCC(=O)Nc2cc(C)ccc2OC)c1C,23.1µM*,18.4µM*,i,.,.,i
COc1cc(C(=O)N/N=C/c2ccsc2C)cc(OC)c1OC,0.651µM*,1.16µM*,0.581µM*,0.92µM*,0.581µM*,0.651µM*
COc1ccc(-c2csc3ncnc(N4CCN(S(=O)(=O)c5ccc(C)c(C)c5)CC4)c23)cc1,18.4µM*,?,i,-19.1%,-21.4%,?
S=c1nc(-c2ccccc2)[nH]n1-c1ccccc1,23.1µM*,-19.9%,?,9.9%,-3.0%,i
COc1cc(-c2nnc(NC(=O)CCS(=O)(=O)c3ccc(F)cc3)o2)cc(OC)c1OC,18.4µM*,?,i,-4.4%,?,i
CC(C)c1onc(C(=O)N(C)Cc2ccccc2)c1[N+](=O)[O-],-12.7%,14.4%,i,-8.9%,6.2%,i
COc1ccc(CNc2ccc3cc(S(=O)(=O)N4CCCCC4)ccc3n2)cc1,18.4µM*,?,i,.,.,?
O=C(CN1CCN(S(=O)(=O)c2cccs2)CC1)N1CCCCC1,-7.3%,-7.8%,i,18.6%,13.6%,i
COc1ccc(NC(=O)c2oc3ccccc3c2C)cn1,-11.7%,?,i,1.5%,-3.2%,i
COc1ccc(Br)cc1CNC(C)c1ccccc1 (stereo not drawn),29.1µM*,?,i,-13.8%,-21.0%,i
COC(=O)C1=C(C(=O)OC)[C@]2([C@H]3C/C=C\CN[C@@H](Cc4ccccc4)C(=O)N3Cc3ccccc3)C=C[C@H]1O2,10µM*,?,?,.,.,?
NS(=O)(=O)c1cccc(NC(=O)CCSc2ccc(Cl)cc2)c1,11.6µM*,?,i,14.1%,26.7%,i
COc1cc(C(=O)NCC(=O)N/N=C(/C)c2ccc3c(c2)CCCC3)cc(OC)c1OC,?,-4.1%,i,2.8%,17.2%,i
Cc1nnc(NC(=O)c2sc3nc(-c4cccs4)cc(C(F)(F)F)c3c2N)s1,?,?,13µM*,-22.9%,-4.6%,i
O=C(OCc1ccccc1)N1CCC2CC1c1ccc(N3CCN(Cc4ccc5c(c4)OCO5)CC3)cc12 (stereo not drawn),?,?,i,?,?,i
Cc1cccc(C)c1NC(=O)Cn1c(=O)n(Cc2ccc3c(c2)OCO3)c(=O)c2oc3ccccc3c21,4.61µM*,5.17µM*,.,.,.,.
SMILES,DT40 TDP1 no CPT,DT40 TDP1 CPT,KB-V1 MDR tox,HT1080-NT tox,HT1080 IDH1KD tx,KB-3-1 cytotox
COC(=O)c1ccc(NC(=O)CN2CCN(S(=O)(=O)c3cc(Cl)ccc3OC)CC2)cc1,16.4µM*,?,i,-12.9%,-12.4%,i
CCC(C)NC(=O)c1ccc2c(c1)nc1n2CCCCC1 (stereo not drawn),0.9%,-8.1%,.,.,.,.
CCOc1ccc(OCC)c(NC(=O)c2[nH]c(C)c(C(C)=O)c2C)c1,1.0%,-9.9%,i,8.4%,8.9%,i
O=C(NC(c1ccccc1)c1ccccc1)c1ccc(S(=O)(=O)C(F)F)cc1,-1.9%,9.5%,i,0.0%,-1.4%,i
O=C(CCCOc1ccccc1)Nc1ccc(Cl)c(S(=O)(=O)N2CCOCC2)c1,16.4µM*,18.4µM*,?,-10.6%,-13.3%,?
CCCCCCc1cc2cc(C(=O)NC)c(=N)oc2cc1O,20.6µM*,?,i,4.0%,23.4%,i
Cc1cc(C)c(S(=O)(=O)Cc2ccccc2)c(=O)[nH]1,4.8%,3.4%,i,5.8%,20.8%,i
CC(=O)Nc1ccc(S(=O)(=O)c2ccc([N+](=O)[O-])cc2)cc1,?,?,i,-3.9%,5.5%,i
COC(=O)c1[nH]c2cccc(Cl)c2c1NC(=O)CN(C)C1CCCCC1,?,?,i,?,-10.3%,i
Cc1cc(S(=O)(=O)Nc2cc3c(cc2Cl)n(C)c(=O)c(=O)n3C)ccc1F,?,-22.1%,i,.,.,i
CC(=O)Nc1cc2c(cc1[N+](=O)[O-])-c1ccccc1C2=NO,-11.5%,?,i,4.0%,?,?
O=C1c2cccc(OCc3ccc(F)cc3)c2CCN1Cc1ccc(F)cc1,11.6µM*,?,3.26µM*,-27.9%,?,2.91µM*
CCN(CC(=O)NCc1cccs1)S(=O)(=O)c1ccccc1Cl,?,-27.5%,i,17.4%,17.0%,i
CS(=O)(=O)Nc1cccc(NC(=O)c2cccc3c(-c4cccc(C(N)=O)c4)coc23)c1,?,18.4µM*,i,?,?,?
O=C(COc1cccnc1[N+](=O)[O-])NCCc1ccccc1,-10.5%,-0.7%,i,3.5%,-1.9%,i

# Source: PubChem
